{
  "source": "the supplement of paper PMC13380429",
  "key": {"[1]": {"test_system": "Vero E6 infected with SARS-CoV-2", "assay": "morphology score (similarity to uninfected cells); higher = more like uninfected cells", "conditions": "24 h"}, "[2]": {"test_system": "Vero E6 infected with SARS-CoV-2", "assay": "SARS-CoV-2 infection rate relative to infected DMSO; higher = more infection, active = 60 or less", "conditions": "24 h"}},
  "data": [
    {"smiles": "N=C(N)NS(=O)(=O)c1ccc(N)cc1", "note": "[sulfaguanidine] (10 µM)", "values": [
      {"measurement": "morphology score", "setting": "[1]", "result": 0.00117},
      {"measurement": "SARS-CoV-2 infection rate", "setting": "[2]", "result": "108% (inactive)"}
    ]},
    {"smiles": "CCN(CC)CC1CCN(c2ncc3ncnc(Nc4ccc(F)c(Cl)c4)c3n2)CC1", "note": "(10 µM)", "values": [
      {"measurement": "morphology score", "setting": "[1]", "result": -0.273},
      {"measurement": "SARS-CoV-2 infection rate", "setting": "[2]", "result": "112% (inactive)"}
    ]},
    {"smiles": "CC(C)CC(=O)Nc1n[nH]c2c1CN(C(=O)C1CCN(C)CC1)C2(C)C", "note": "(10 µM)", "values": [
      {"measurement": "morphology score", "setting": "[1]", "result": 0.099},
      {"measurement": "SARS-CoV-2 infection rate", "setting": "[2]", "result": "113% (inactive)"}
    ]},
    {"smiles": "CC(O)CC(=O)O", "note": "(stereo not drawn) [beta-hydroxybutyrate] (10 µM)", "values": [
      {"measurement": "morphology score", "setting": "[1]", "result": -0.0603},
      {"measurement": "SARS-CoV-2 infection rate", "setting": "[2]", "result": "116% (inactive)"}
    ]},
    {"smiles": "CCOc1ccccc1OC(c1ccccc1)C1CNCCO1", "note": "(stereo not given) [reboxetine] (10 µM)", "values": [
      {"measurement": "morphology score", "setting": "[1]", "result": -0.0871},
      {"measurement": "SARS-CoV-2 infection rate", "setting": "[2]", "result": "113% (inactive)"}
    ]},
    {"smiles": "CCc1ccc(C(=O)C(C)CN2CCCCC2)cc1", "note": "(stereo not given) [eperisone] (10 µM)", "values": [
      {"measurement": "morphology score", "setting": "[1]", "result": 0.374},
      {"measurement": "SARS-CoV-2 infection rate", "setting": "[2]", "result": "80% (inactive)"}
    ]},
    {"smiles": "Cc1cc(Nc2cc(C)c(C#N)c(N[C@@H](C)CCCC(C)(C)O)n2)n[nH]1", "note": "(10 µM)", "values": [
      {"measurement": "morphology score", "setting": "[1]", "result": -0.0857},
      {"measurement": "SARS-CoV-2 infection rate", "setting": "[2]", "result": "113% (inactive)"}
    ]},
    {"smiles": "N#CC(Cc1ccc(O)cc1)c1ccc(O)cc1", "note": "(stereo not given) [diarylpropionitrile] (10 µM)", "values": [
      {"measurement": "morphology score", "setting": "[1]", "result": 0.138},
      {"measurement": "SARS-CoV-2 infection rate", "setting": "[2]", "result": "99% (inactive)"}
    ]},
    {"smiles": "Cc1cc2nc3c(=O)[nH]c(=O)nc-3n(C[C@H](O)[C@H](O)[C@H](O)COP(=O)(O)O)c2cc1C", "note": "[riboflavin-5-phosphate-sodium] (10 µM)", "values": [
      {"measurement": "morphology score", "setting": "[1]", "result": 0.173},
      {"measurement": "SARS-CoV-2 infection rate", "setting": "[2]", "result": "102% (inactive)"}
    ]},
    {"smiles": "COc1cccc(OC)c1OCCNC[C@H]1COc2ccccc2O1", "note": "(10 µM)", "values": [
      {"measurement": "morphology score", "setting": "[1]", "result": 0.138},
      {"measurement": "SARS-CoV-2 infection rate", "setting": "[2]", "result": "108% (inactive)"}
    ]},
    {"smiles": "Nc1nc(=O)n([C@@H]2CS[C@H](CO)O2)cc1F", "note": "[emtricitabine] (10 µM)", "values": [
      {"measurement": "morphology score", "setting": "[1]", "result": 0.154},
      {"measurement": "SARS-CoV-2 infection rate", "setting": "[2]", "result": "114% (inactive)"}
    ]},
    {"smiles": "O=C(O)C1=CCNCC1", "note": "[isoguvacine] (10 µM)", "values": [
      {"measurement": "morphology score", "setting": "[1]", "result": 0.0662},
      {"measurement": "SARS-CoV-2 infection rate", "setting": "[2]", "result": "99.5% (inactive)"}
    ]},
    {"smiles": "CCN1CCN(Cc2ccc(Nc3ncc(F)c(-c4cc(F)c5nc(C)n(C(C)C)c5c4)n3)nc2)CC1", "note": "[abemaciclib] (10 µM)", "values": [
      {"measurement": "morphology score", "setting": "[1]", "result": 0.0416},
      {"measurement": "SARS-CoV-2 infection rate", "setting": "[2]", "result": "107% (inactive)"}
    ]},
    {"smiles": "Cc1ccc(-n2nc(C(C)(C)C)cc2NC(=O)NCc2cc(F)ccc2Oc2ccc3c(cnn3CCO)c2)cc1", "note": "[pexmetinib] (0.833333 µM)", "values": [
      {"measurement": "morphology score", "setting": "[1]", "result": 0.226},
      {"measurement": "SARS-CoV-2 infection rate", "setting": "[2]", "result": "105% (inactive)"}
    ]},
    {"smiles": "C[C@@H]1C[C@@H]([C@H](O)CC2CC(=O)NC(=O)C2)C(=O)[C@@H](C)C1", "note": "[cycloheximide] (10 µM)", "values": [
      {"measurement": "morphology score", "setting": "[1]", "result": 0.392},
      {"measurement": "SARS-CoV-2 infection rate", "setting": "[2]", "result": "69% (inactive)"}
    ]},
    {"smiles": "O=C(OCCO)c1ccccc1O", "note": "[2-hydroxyethyl-salicylate] (10 µM)", "values": [
      {"measurement": "morphology score", "setting": "[1]", "result": -0.198},
      {"measurement": "SARS-CoV-2 infection rate", "setting": "[2]", "result": "108% (inactive)"}
    ]},
    {"smiles": "CC(OC(=O)NCC1(CC(=O)O)CCCCC1)OC(=O)C(C)C", "note": "(stereo not given) [gabapentin-enacarbil] (10 µM)", "values": [
      {"measurement": "morphology score", "setting": "[1]", "result": -0.0175},
      {"measurement": "SARS-CoV-2 infection rate", "setting": "[2]", "result": "112% (inactive)"}
    ]},
    {"smiles": "COc1c(O[C@@H]2O[C@H](CO)[C@@H](O)[C@H](O)[C@H]2O)cc2c(c1OC)-c1ccc(SC)c(=O)cc1[C@@H](NC(C)=O)CC2", "note": "[thiocolchicoside] (10 µM)", "values": [
      {"measurement": "morphology score", "setting": "[1]", "result": -0.00288},
      {"measurement": "SARS-CoV-2 infection rate", "setting": "[2]", "result": "114% (inactive)"}
    ]},
    {"smiles": "C[C@@H]1CN(Cc2ccc(F)cc2)CCN1C(=O)COc1ccc(Cl)cc1NC(N)=O", "note": "(10 µM)", "values": [
      {"measurement": "morphology score", "setting": "[1]", "result": -0.0461},
      {"measurement": "SARS-CoV-2 infection rate", "setting": "[2]", "result": "112% (inactive)"}
    ]},
    {"smiles": "CC(C)(O)C(=O)N1CCN(c2ccc(C(F)(F)F)c(C3=C(c4c[nH]c5ccccc45)C(=O)NC3=O)c2)CC1", "note": "(0.833333 µM)", "values": [
      {"measurement": "morphology score", "setting": "[1]", "result": -0.201},
      {"measurement": "SARS-CoV-2 infection rate", "setting": "[2]", "result": "108% (inactive)"}
    ]},
    {"smiles": "O=C(Nc1cnc(Cl)nc1)c1ccc(F)c(F)c1", "note": "(10 µM)", "values": [
      {"measurement": "morphology score", "setting": "[1]", "result": 0.0439},
      {"measurement": "SARS-CoV-2 infection rate", "setting": "[2]", "result": "101% (inactive)"}
    ]},
    {"smiles": "CCOC(=O)c1c(C)n(C)c2ccc(O)cc12", "note": "[mecarbinate] (10 µM)", "values": [
      {"measurement": "morphology score", "setting": "[1]", "result": 0.132},
      {"measurement": "SARS-CoV-2 infection rate", "setting": "[2]", "result": "112% (inactive)"}
    ]},
    {"smiles": "O=S(=O)(O)NC1CCCCC1", "note": "[cyclamic-acid] (10 µM)", "values": [
      {"measurement": "morphology score", "setting": "[1]", "result": 0.146},
      {"measurement": "SARS-CoV-2 infection rate", "setting": "[2]", "result": "87.5% (inactive)"}
    ]},
    {"smiles": "O=C(O)CCC(=O)O", "note": "[succinic-acid] (10 µM)", "values": [
      {"measurement": "morphology score", "setting": "[1]", "result": -0.0828},
      {"measurement": "SARS-CoV-2 infection rate", "setting": "[2]", "result": "106% (inactive)"}
    ]},
    {"smiles": "Cn1nc(C(C)(C)C)cc1C(=O)N[C@@H](Cc1cccc(Cl)c1)C(=O)NCC#N", "note": "[cathepsin-inhibitor-1] (10 µM)", "values": [
      {"measurement": "morphology score", "setting": "[1]", "result": 0.186},
      {"measurement": "SARS-CoV-2 infection rate", "setting": "[2]", "result": "97.5% (inactive)"}
    ]},
    {"smiles": "N[C@@H](CSCCCO)C(=O)O", "note": "[fudosteine] (10 µM)", "values": [
      {"measurement": "morphology score", "setting": "[1]", "result": 0.0399},
      {"measurement": "SARS-CoV-2 infection rate", "setting": "[2]", "result": "104% (inactive)"}
    ]},
    {"smiles": "O=C(O)CCCCCCCC(=O)O", "note": "[azelaic-acid] (10 µM)", "values": [
      {"measurement": "morphology score", "setting": "[1]", "result": 0.0279},
      {"measurement": "SARS-CoV-2 infection rate", "setting": "[2]", "result": "104% (inactive)"}
    ]},
    {"smiles": "Cc1cc(C)c2nc(-c3ccccn3)cc(C(=O)Nc3ccc(S(=O)(=O)Nc4onc(C)c4C)cc3)c2c1", "note": "(10 µM)", "values": [
      {"measurement": "morphology score", "setting": "[1]", "result": -0.319},
      {"measurement": "SARS-CoV-2 infection rate", "setting": "[2]", "result": "97% (inactive)"}
    ]},
    {"smiles": "N[C@@H]1CCCN(c2c(/C=C3\\SC(=O)NC3=O)cccc2-c2ccccc2)C1", "note": "(10 µM)", "values": [
      {"measurement": "morphology score", "setting": "[1]", "result": -0.0825},
      {"measurement": "SARS-CoV-2 infection rate", "setting": "[2]", "result": "110% (inactive)"}
    ]},
    {"smiles": "Cc1cc(C)c(NC(=O)C2CC3CCC2C3)c(C)c1", "note": "(stereo not given) (10 µM)", "values": [
      {"measurement": "morphology score", "setting": "[1]", "result": -0.102},
      {"measurement": "SARS-CoV-2 infection rate", "setting": "[2]", "result": "102% (inactive)"}
    ]},
    {"smiles": "Cn1cccc1/C=C1\\C(=O)NC(=O)c2ccccc21", "note": "(0.833333 µM)", "values": [
      {"measurement": "morphology score", "setting": "[1]", "result": 0.0943},
      {"measurement": "SARS-CoV-2 infection rate", "setting": "[2]", "result": "100% (inactive)"}
    ]},
    {"smiles": "CC(C)C(=O)Nc1ccc([N+](=O)[O-])c(C(F)(F)F)c1", "note": "[flutamide] (10 µM)", "values": [
      {"measurement": "morphology score", "setting": "[1]", "result": -0.24},
      {"measurement": "SARS-CoV-2 infection rate", "setting": "[2]", "result": "112% (inactive)"}
    ]},
    {"smiles": "CNCCc1ccc(O)c(O)c1", "note": "[deoxyepinephrine] (10 µM)", "values": [
      {"measurement": "morphology score", "setting": "[1]", "result": 0.0423},
      {"measurement": "SARS-CoV-2 infection rate", "setting": "[2]", "result": "106% (inactive)"}
    ]},
    {"smiles": "O=C(O)CNC(=O)c1c(O)c2ccccc2n(Cc2ccccc2)c1=O", "note": "(10 µM)", "values": [
      {"measurement": "morphology score", "setting": "[1]", "result": -0.000636},
      {"measurement": "SARS-CoV-2 infection rate", "setting": "[2]", "result": "102% (inactive)"}
    ]},
    {"smiles": "OCC(CO)N[C@H]1C[C@](O)(CO)[C@@H](O)[C@H](O)[C@H]1O", "note": "[voglibose] (10 µM)", "values": [
      {"measurement": "morphology score", "setting": "[1]", "result": -0.105},
      {"measurement": "SARS-CoV-2 infection rate", "setting": "[2]", "result": "106% (inactive)"}
    ]}
  ]
}
